Source: PubChem BioAssay
Sampled rows, rich in hits. Any-hit rate of the full collection: about 17%.
ATXN2 expr inh: reduces ATXN2 reporter expression in HEK-293 cells. HEK-293 ATXN2-luciferase reporter, luminescence, 24 h. 0.72% of 360,000 active. Potency, µM (doses to about 57 µM), most hits filed as inhibitors; note: nearly all actives have a fitted effect of over 55% in size
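ATXN2-luciferase reporter cells (luciferase flanked by upstream and downstream ATXN2 gene portions) were treated 24 h at 37 °C with compounds at up to 57 uM. SteadyGlo luminescence gave expression; GF-AFC fluorescence gave viability.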
TGFb inhibitor: inhibitors of TGF-b signaling; HepG2 CAGA-GFP TGF-b/SMAD3 reporter, GFP fluorescence, 18 h; TGF-beta stimulated, 500 pg/mL final; Potency, µM (series often up to 46.1 µM), usual class: inhibitors; 1.2% of 410,000 active; AID 588855; note: nearly all actives have a fitted effect of over 65% in size
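Inhibition of TGF-beta-driven CAGA-GFP reporter expression in HEPG2 cells is measured by cellular GFP fluorescence after 18 h stimulation with 500 pg/mL recombinant TGF-beta in 1% FBS medium at 37 degrees C.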
HepG2 tox: HepG2 cytotoxicity, counter-screen for TGF-b inhibitors | HepG2 CAGA-GFP viability, ATP luminescence, 18 h | Potency, µM (series often up to 46.1 µM), most hits filed as cytotoxic | 0.76% of 410,000 active | AID 588856
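CellTiter-Glo luminescence gave cytotoxicity after 18 hours at 37 degrees C. The cells were HepG2 CAGA-GFP in 1% FBS DMEM, stimulated with 500 pg/mL TGF-beta after compound addition. %Activity was normalised to no-cell wells (complete cell-killing) and DMSO (no toxicity), and curves were fitted and classified.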
TDP1 cell CPT: DT40-hTDP1 cell growth loss with CPT; chicken DT40 Tdp1-/-;hTDP1 cells + 20 nM CPT, ATP luminescence, 48 h; Potency, µM (series often up to 46.2 µM), actives largely listed as inhibitors; 12% of 420,000 active; note: nearly all actives have a fitted effect of over 55% in size
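Cell growth measured by CellTiter-Glo luminescence after a minimum 48 h, 37 C compound exposure with 20 nM CPT in Tdp1-knockout DT40 cells stably expressing hTDP1, seeded 400/well; qHTS titration format.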
TDP1 cell noCPT: qHTS for Inhibitors of human tyrosyl-DNA phosphodiesterase 1 (TDP1): qHTS in cells in absence of CPT. DT40 Tdp1-/- hTDP1 cells, no CPT, ATP luminescence, 48 h. Potency, µM (titrated, usually from 46.2 µM), hits mostly inhibitors. 15% of 420,000 active. AID 686978, 2013; note: nearly all actives have a fitted effect of over 55% in size
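Cells were dispensed at 400 per well, compounds added by pin tool, plates incubated ≥48 hr at 37 °C, then CellTiter-Glo added for 30 min at room temperature before luminescence reading. Line: DT40 Tdp1-/- complemented with hTDP1; camptothecin omitted.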
S2 tox: viability counter-screen for ATXN expression inhibitors. S2 cells (HEK-293 line with an ATXN2-luciferase reporter) viability, CellTiter-Fluor protease fluorescence, 24 h. Potency, µM (titrated, usually from 56.7 µM), most hits filed as cytotoxic. 0.49% of 400,000 active; note: nearly all actives have a fitted effect of over 40% in size
Large screens that a line does not name were inactive; ! = a repeat was not active. Calls come from the whole dose curve; as a rule, active = well fitted curve in the direction sought with a large enough effect; inconclusive = small, poorly fitted or top-dose-only effect, or another doubt; inactive = no such curve, though single readings can be large; an effect the other way counts as inactive or inconclusive.

Cc1ccc(-c2nnc(-n3ncc(C#N)c3N)c3ccccc23)cc1C	none
CCOc1ccc(NS(=O)(=O)c2ccc(C(=O)N3CCCCCC3)cc2)cc1	TDP1 cell CPT 15µM, TDP1 cell noCPT 18µM
C=C1CCN(c2ccc(C(=O)NCc3ccc(OC)cc3)cc2[N+](=O)[O-])CC1	TDP1 cell CPT 21µM, TDP1 cell noCPT inconclusive
Cc1ccc(Cn2nnc3c(=O)n(CC(=O)OCc4ccccc4)cnc32)cc1	TGFb inhibitor inconclusive, TDP1 cell CPT 18µM, TDP1 cell noCPT 16µM
CCOc1ccc(N2C(=O)CNC2=S)cc1	none
CC(C)(C)n1nnnc1C(c1ccccc1)N1CCN(c2ccccn2)CC1 (stereo not given)	none (no result: TGFb inhibitor, HepG2 tox)
CCOc1cccc(C2C=C(c3ccc4c(c3)OCO4)NC(c3ccc(Br)cc3)N2)c1O (stereo not given)	TGFb inhibitor inconclusive, TDP1 cell CPT inconclusive, TDP1 cell noCPT 16µM (no result: ATXN2 expr inh, S2 tox)
C=CCCCCCCCCC(=O)OC	none (no result: ATXN2 expr inh, TGFb inhibitor, HepG2 tox, S2 tox)
Cc1nc(C(Cl)(Cl)Cl)nc2[nH]ccc(=O)c12	TDP1 cell CPT inconclusive, TDP1 cell noCPT 16µM
COc1cc(C2Sc3ccccc3NC3=C2C(=O)OC3)cc(OC)c1OC (stereo not given)	TDP1 cell CPT 16µM, TDP1 cell noCPT inconclusive, S2 tox inconclusive
CC(OC(=O)CCCN=C1NS(=O)(=O)c2ccccc21)C(=O)Nc1ccc(F)c(F)c1F (stereo not given)	none
O=C(c1cccs1)N1CCN(S(=O)(=O)N2CCOCC2)CC1	none
O=S(=O)(c1ccc(SCc2ccc(Cl)cc2)nc1)N1CCCC1	TGFb inhibitor inconclusive, TDP1 cell CPT inconclusive, TDP1 cell noCPT 15µM
COc1ccc(Nc2ncc3c(n2)CCN(Cc2cc(Br)cs2)C3)c(OC)c1	TDP1 cell CPT 18.4µM, TDP1 cell noCPT 14.6µM
COc1cc(C(CC(=O)NCc2ccccc2)N2Cc3ccccc3C2=O)cc(OC)c1OC (stereo not given)	none
COC(=O)c1ccc(OCC2c3cc(OC)c(OC)cc3CCN2C(=O)c2ccco2)cc1 (stereo not given)	TDP1 cell CPT 23.1µM, TDP1 cell noCPT 20.6µM
CS(=O)(=O)N1CCN(/[N+]([O-])=N/Oc2ccc([N+](=O)[O-])cc2[N+](=O)[O-])CC1	TGFb inhibitor inconclusive (no result: ATXN2 expr inh, TDP1 cell CPT, TDP1 cell noCPT, S2 tox)
COc1ccc(S(=O)(=O)Nc2ccc(O)c3ccccc23)cc1	ATXN2 expr inh inconclusive, TGFb inhibitor inconclusive, TDP1 cell CPT 3.3µM, TDP1 cell noCPT 4.6µM, S2 tox 20µM
Cc1ccc2oc3nc(C)c(C(=O)Nc4cccc(C(F)(F)F)c4)cc3c(=O)c2c1	TDP1 cell noCPT inconclusive
CCOC(=O)c1[nH]c2ccc(F)cc2c1NC(=O)Nc1ccccc1OC	TDP1 cell noCPT inconclusive
Cc1ccc(NC(=O)CCC(=O)N/N=C/C=C/c2ccccc2)cc1	none
CCCCCCSc1ccc([C@H]2N[C@@](CC(C)C)(C(=O)OC)[C@H]3C(=O)N(C)C(=O)[C@@H]23)cc1	TDP1 cell CPT inconclusive, TDP1 cell noCPT inconclusive
Cc1c(C(=O)Nc2ccc(Br)cc2F)sc2ncnc(N(C)C3CCCCC3)c12	none
CC1CN(C(=S)NC(=O)c2cccc([N+](=O)[O-])c2)CC(C)O1 (stereo not given)	TDP1 cell CPT inconclusive, TDP1 cell noCPT 16µM
COc1ccccc1N1CCN(C(=O)c2cc(-c3ccc(F)cc3)[nH]c2C)CC1	TGFb inhibitor inconclusive, TDP1 cell CPT inconclusive, TDP1 cell noCPT inconclusive
O=C(CSc1nc2ccccc2c(=O)n1-c1ccccc1)c1c[nH]c2ccccc12	TDP1 cell CPT 6.5µM, TDP1 cell noCPT 6.5µM
CCC(C(=O)NCc1ccccc1)n1nc(C)c2sc3ccccc3c2c1=O (stereo not given)	TDP1 cell CPT inconclusive, TDP1 cell noCPT inconclusive (no result: ATXN2 expr inh, S2 tox)
COC(=O)c1ccc(OCC2c3cc(OC)c(OC)cc3CCN2C(=O)Cc2ccc(OC)cc2)cc1 (stereo not given)	TDP1 cell CPT inconclusive, TDP1 cell noCPT 20.6µM
Nc1c(NCCN2CCOCC2)c2ccccc2oc1=O	TDP1 cell CPT 5.2µM, TDP1 cell noCPT 9.2µM
C=CCn1c(O)c(N=NC(=S)Nc2ccc(OC)c(Cl)c2)c2ccccc21	TDP1 cell CPT 4.61µM, TDP1 cell noCPT 2.59µM, S2 tox inconclusive
CCn1ccnc1CN(C)Cc1cn(C)nc1-c1ccccc1F	none
CCc1ccc(C(C)(O)C(CN2CCOCC2)c2ccccc2)cc1 (stereo not given)	TDP1 cell CPT 21µM, TDP1 cell noCPT 21µM, S2 tox inconclusive
Cc1cc(OCC(=O)N2CCC(C(N)=O)CC2)c2c(C)cc(=O)oc2c1	none
COc1cccc(N2CCN(C(=O)c3cc4c(=O)n(Cc5ccccc5)ccc4nc3C)CC2)c1	TDP1 cell CPT 16µM!, TDP1 cell noCPT inconclusive, S2 tox inconclusive
COc1ccccc1CNC(=O)CC(c1ccc(F)cc1)N1Cc2ccccc2C1=O (stereo not given)	TDP1 cell CPT inconclusive, TDP1 cell noCPT 23µM (no result: ATXN2 expr inh, S2 tox)
Cc1ccc(S(=O)(=O)N(C)CC(=O)N2CCCC2)cc1	none
COc1ccc(/C=C/C(=O)c2cc3cccc(OC)c3oc2=O)cc1	ATXN2 expr inh inconclusive, TDP1 cell CPT inconclusive, TDP1 cell noCPT 23µM, S2 tox inconclusive
CN(c1ccc(C(=O)NCCSCc2ccc(Cl)cc2)cc1)S(=O)(=O)c1ccccc1	TDP1 cell CPT 16µM, TDP1 cell noCPT 16µM
CCOC(=O)C1=CN(Cc2cccc(F)c2)S(=O)(=O)N(CC)C1c1ccc(Br)cc1F (stereo not given)	TDP1 cell CPT inconclusive, TDP1 cell noCPT inconclusive
CN(Cc1nc2ccccc2c(=O)[nH]1)C(=O)c1cc(C2CC2)nn1-c1ccccc1	TDP1 cell CPT 13µM, TDP1 cell noCPT inconclusive, S2 tox inconclusive
